Test results from PubChem BioAssay (NCI).
Several values for one entry are separate records, joined by “and”; a condition that tells them apart may be missing. Equal entries are not always repeated. The panel holds about 79,000 compounds, 15% with a hit somewhere; the sample as a whole holds those more often. Unmarked numbers belong to inactive results. Cut-off read from the data, not from the text of the source: active = growth inhibition above about 70%; inactive = the rest.

Test: NCI Yeast Anticancer Drug Screen. Data for the rad50 strain (AID 155);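 note: 0% = growth of vehicle-only cultures of the same strain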
Conditions: S. cerevisiae rad50 strain growth inhibition, active compounds read high; at 50.0 µM unless noted
Description: Growth inhibition of yeast strains with defined genetic alterations is measured as a screen for potential anti-cancer activity. Selected strains with alterations in DNA damage repair or cell cycle control were exposed to compounds and growth inhibition was measured relative to vehicle treated controls. The strain used in this assay is rad50

Structure (SMILES) | growth inhibition
N#C/C(=C1/c2cc([N+](=O)[O-])ccc2-c2c1cc([N+](=O)[O-])cc2[N+](=O)[O-])N1CCCCC1 | -25.4%
C(#Cc1ccccc1)CC#Cc1ccccc1 | 5.4%
COc1c2c(c(OC)c3c(=O)cc(C/C(=N/NC(=O)C[n+]4ccccc4)C(=O)Nc4cc(C)ccc4C)oc13)OCO2 | -13.4%
CC(=O)CC/C=C(\C)CC(C)C | 17.4%
CNC(=O)NC(c1ccc(F)cc1)c1cc2c(cc1O)OCO2 (stereo not given) | -2.2%
COC(=O)/C=C(\C(=O)OC)N1CCCCC1 | 1.55%
CC1(C)COC(=S)N1 | -3% and -28.6%
Clc1cccc(Cl)c1C1SCc2nc3cc4ccccc4cc3n21 (stereo not given) | -1.8%
c1ccc(C(=NN=C(c2ccccc2)c2ccccc2)c2ccccc2)cc1 | 17.9%
O=C(O)c1ccc(P(=O)(O)O)cc1[N+](=O)[O-] | 26.4%
O=C(O)C1CCC(=O)N1Cc1c[nH]c2ccccc12 (stereo not given) | -2.2%
CCCCNC(=O)/C=C/C(=O)NCCCC | 11.5%
CC1CN(CCO)CCN1Cc1ccccc1 (stereo not given) | -12.6%
C=C1C(=O)OC2/C=C(\COC(C)=O)CCC(OC(C)=O)C3=CC(OC3=O)C12 (stereo not given) | -0.4%
Cc1ccc(S(=O)(=O)N/N=C(\c2nc3ccc(Cl)cc3[nH]c2=O)C(O)c2cccc([N+](=O)[O-])c2)cc1 (stereo not given) | -1.5%
CC(CC(=O)O)(CC(=O)O)C(=O)O | 16.1%
CN(C)Cc1ccccc1CC1(O)CCCC1 | 19.6%
Cc1cc(N(CCC#N)CCC#N)ccc1N=Nc1ccc(S(N)(=O)=O)cc1 | -39.6%
OCC1=CC(O)C2C=COC(OC3OC(CO)C(O)C(O)C3O)C12 (stereo not given) | -15.9%
CC(=O)Nc1ccc(N(C)C)cc1 | 0.15%

Structure (SMILES) | growth inhibition
CN=c1ss/c(=N\C(=S)N(C)C)n1C1CCCCC1 | -9.6%
O=C(Nc1ccc([N+](=O)[O-])cc1C(=O)O)c1ccc([N+](=O)[O-])cc1 | 37.8%
COc1ccc2c(O)c(Oc3ccccc3)c(=O)oc2c1 | 0.5%
COC1OC2COc3ccccc3OC2C2C1N2C(N)=O (stereo not given) | 7.4%
CSc1nc(N)c(I)c(Cl)n1 | 7.8%
CC1=C(C#N)C(=C(C#N)C#N)OC1(C)Cc1ccccc1 (stereo not given) | 8.25%
C=CCSc1cccc(C)c1 | -19.4%
COC(=O)N/N=C(/CCC(=O)Nc1ccc(C)c(C)c1)CC(=O)C(C)(C)C | -10.8%
Clc1ccc(/C=N\OCc2ccc(Cl)c(Cl)c2)cc1Cl | -9.85%
CCC(=N\NC(=S)NCCN(C)C)/C(C)=N/NC(=S)NCCN(C)C | 57%
[N-]=[N+]=CC(=O)C1OC12C1CC3CC(C1)CC2C3 (stereo not given) | -9.2%
COC1CN(C(C)(C)C)C1 | 2.65%
O=c1cc(-c2ccccc2)[nH]c2c(F)ccc(F)c12 | -27.4%
CCCNC(=O)Cn1c(-c2ccccc2)cc2ccccc21 | 13.4%
COC(=O)/C([O-])=C(\C(=O)OC)[n+]1cc(Br)cc2ccccc21 | 4.15%
C=C1CC(C)(COc2ccc3ccc(=O)oc3c2)OC1=O (stereo not given) | 24.4%
CC(=O)c1cc([N+](=O)[O-])ccc1OCC(=O)O | 5.95%
CCCC(C)C(C(=O)OCC)C(=O)OCC (stereo not given) | 2.6% and -5.35%
c1ccc(NN=Nc2ncnc3nc[nH]c23)cc1 | 3.35%
COc1ccc(CCl)cc1OCc1ccccc1 | -33.7%
